Test in all cases: DAPPL (digital affinity profiling via proximity ligation, sequencing); 10 mM Tris-HCl pH 7.5, 50 mM NaCl, 1 mM DTT, 4% glycerol, room temperature, 30 min; GST-TFs on glutathione beads, 16-mer random dsDNA library, 0.1% formaldehyde crosslink after washing; high values mean tight binding
Holding throughout (settings): protein: recombinant; tags: N-terminal GST; dsDNA, one strand shown

One test deals with T1, FLI1 (Homo sapiens, UniProt Q01543 1-452).
T1 sequence: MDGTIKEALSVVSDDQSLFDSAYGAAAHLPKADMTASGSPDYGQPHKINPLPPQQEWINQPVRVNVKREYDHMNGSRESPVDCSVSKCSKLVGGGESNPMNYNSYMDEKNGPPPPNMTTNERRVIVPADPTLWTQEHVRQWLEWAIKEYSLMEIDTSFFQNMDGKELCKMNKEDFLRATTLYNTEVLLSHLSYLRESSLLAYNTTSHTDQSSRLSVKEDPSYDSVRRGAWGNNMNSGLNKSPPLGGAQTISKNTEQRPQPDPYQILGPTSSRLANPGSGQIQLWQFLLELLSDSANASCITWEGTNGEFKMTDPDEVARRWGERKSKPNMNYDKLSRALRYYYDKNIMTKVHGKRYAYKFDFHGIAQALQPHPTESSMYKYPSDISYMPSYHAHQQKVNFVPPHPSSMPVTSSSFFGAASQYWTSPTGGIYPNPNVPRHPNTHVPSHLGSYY
The essentials: (§1)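 Binding signal is each hexamer's read frequency for a factor divided by its frequency in the tag-only sample. The factors were GST-fused human transcription factors from yeast, captured on glutathione beads, DNA-barcoded and pooled with that sample. Pools were incubated with 200 nmole of a random double-stranded 16-mer DNA library in Tris/NaCl/DTT/glycerol buffer at room temperature for 30 min, then washed, crosslinked with 0.1% formaldehyde, proximity-ligated with BsaI/T4 ligase (1 h, 37 °C), PCR-amplified and sequenced on an Illumina NextSeq500.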

In another test the target is T2, ELK1 (Homo sapiens, UniProt P19419 1-428).
T2 sequence: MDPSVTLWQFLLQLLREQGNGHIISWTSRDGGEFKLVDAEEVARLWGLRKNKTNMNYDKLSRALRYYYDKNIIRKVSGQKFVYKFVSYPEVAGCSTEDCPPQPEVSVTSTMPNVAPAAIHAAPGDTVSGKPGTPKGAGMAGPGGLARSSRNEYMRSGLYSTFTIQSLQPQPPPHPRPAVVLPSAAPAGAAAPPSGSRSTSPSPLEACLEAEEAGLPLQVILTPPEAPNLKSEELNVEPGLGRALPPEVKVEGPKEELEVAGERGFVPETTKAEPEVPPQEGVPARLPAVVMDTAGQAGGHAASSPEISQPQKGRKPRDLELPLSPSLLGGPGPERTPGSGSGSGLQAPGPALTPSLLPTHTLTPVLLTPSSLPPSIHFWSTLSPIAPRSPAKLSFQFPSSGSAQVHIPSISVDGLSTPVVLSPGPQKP
A digest of the protocol:
as §1

The target in the next test is T3, GABPA (Homo sapiens, UniProt Q06546 1-454).
T3 sequence: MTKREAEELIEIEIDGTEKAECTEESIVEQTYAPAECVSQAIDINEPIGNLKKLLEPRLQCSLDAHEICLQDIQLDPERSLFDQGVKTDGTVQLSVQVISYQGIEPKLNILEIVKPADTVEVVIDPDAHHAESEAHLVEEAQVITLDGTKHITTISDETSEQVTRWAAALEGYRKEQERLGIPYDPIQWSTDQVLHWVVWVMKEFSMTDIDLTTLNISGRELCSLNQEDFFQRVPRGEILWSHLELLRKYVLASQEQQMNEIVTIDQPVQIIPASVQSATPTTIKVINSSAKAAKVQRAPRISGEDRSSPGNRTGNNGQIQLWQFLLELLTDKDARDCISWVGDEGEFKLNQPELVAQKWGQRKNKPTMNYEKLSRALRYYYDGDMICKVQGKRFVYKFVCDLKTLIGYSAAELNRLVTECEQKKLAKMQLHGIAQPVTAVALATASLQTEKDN
A digest of the protocol:
as §1

Another test deals with T4, ERG (Homo sapiens, UniProt P11308 1-479).
T4 sequence: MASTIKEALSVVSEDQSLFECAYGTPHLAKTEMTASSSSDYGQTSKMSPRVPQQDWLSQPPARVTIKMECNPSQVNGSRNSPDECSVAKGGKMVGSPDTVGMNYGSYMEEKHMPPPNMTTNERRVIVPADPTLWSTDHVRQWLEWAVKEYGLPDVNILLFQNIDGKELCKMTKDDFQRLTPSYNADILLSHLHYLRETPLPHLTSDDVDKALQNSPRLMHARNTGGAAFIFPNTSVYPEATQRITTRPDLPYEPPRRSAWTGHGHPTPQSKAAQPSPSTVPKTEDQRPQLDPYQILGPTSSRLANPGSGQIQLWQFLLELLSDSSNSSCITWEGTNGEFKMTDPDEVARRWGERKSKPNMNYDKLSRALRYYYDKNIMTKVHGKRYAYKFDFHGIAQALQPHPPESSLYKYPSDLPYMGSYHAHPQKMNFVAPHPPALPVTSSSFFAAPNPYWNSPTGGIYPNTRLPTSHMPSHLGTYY
A digest of the protocol:
as §1

The target in the next test is ELF1 (Homo sapiens, UniProt P32519 1-619). A digest of the protocol:
as §1

Another test has as its target T5, EHF (Homo sapiens, UniProt Q9NZC4 1-300).
T5 sequence: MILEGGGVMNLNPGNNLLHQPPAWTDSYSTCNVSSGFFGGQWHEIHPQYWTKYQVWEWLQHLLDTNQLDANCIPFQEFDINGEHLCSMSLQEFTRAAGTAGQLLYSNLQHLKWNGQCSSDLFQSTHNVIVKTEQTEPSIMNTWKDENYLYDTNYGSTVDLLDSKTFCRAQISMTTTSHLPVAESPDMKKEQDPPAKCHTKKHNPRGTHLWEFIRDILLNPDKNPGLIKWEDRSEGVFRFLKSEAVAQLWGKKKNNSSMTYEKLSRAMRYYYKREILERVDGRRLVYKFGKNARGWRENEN
A digest of the protocol: as §1

The target of another test is SPI1 (Homo sapiens, UniProt P17947 1-270). The essentials:
as §1

The target of another test is SPIB (Homo sapiens, UniProt Q01892 1-262). The essentials: as §1
The target in another test is T6, ELK3 (Homo sapiens, UniProt P41970 1-407).
T6 sequence: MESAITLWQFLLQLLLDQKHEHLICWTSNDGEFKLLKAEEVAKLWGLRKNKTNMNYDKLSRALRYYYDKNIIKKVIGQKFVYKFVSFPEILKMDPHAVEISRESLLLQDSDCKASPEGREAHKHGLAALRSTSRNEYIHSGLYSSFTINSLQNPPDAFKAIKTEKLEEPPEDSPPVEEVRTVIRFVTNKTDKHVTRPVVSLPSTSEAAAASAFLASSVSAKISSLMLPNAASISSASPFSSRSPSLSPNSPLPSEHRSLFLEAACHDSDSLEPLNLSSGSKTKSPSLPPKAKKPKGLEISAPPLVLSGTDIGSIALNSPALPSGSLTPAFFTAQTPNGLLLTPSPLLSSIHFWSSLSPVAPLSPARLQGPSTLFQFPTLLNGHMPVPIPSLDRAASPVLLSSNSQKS
The essentials:
as §1

Sequence of ELF1 (P32519 whole entry): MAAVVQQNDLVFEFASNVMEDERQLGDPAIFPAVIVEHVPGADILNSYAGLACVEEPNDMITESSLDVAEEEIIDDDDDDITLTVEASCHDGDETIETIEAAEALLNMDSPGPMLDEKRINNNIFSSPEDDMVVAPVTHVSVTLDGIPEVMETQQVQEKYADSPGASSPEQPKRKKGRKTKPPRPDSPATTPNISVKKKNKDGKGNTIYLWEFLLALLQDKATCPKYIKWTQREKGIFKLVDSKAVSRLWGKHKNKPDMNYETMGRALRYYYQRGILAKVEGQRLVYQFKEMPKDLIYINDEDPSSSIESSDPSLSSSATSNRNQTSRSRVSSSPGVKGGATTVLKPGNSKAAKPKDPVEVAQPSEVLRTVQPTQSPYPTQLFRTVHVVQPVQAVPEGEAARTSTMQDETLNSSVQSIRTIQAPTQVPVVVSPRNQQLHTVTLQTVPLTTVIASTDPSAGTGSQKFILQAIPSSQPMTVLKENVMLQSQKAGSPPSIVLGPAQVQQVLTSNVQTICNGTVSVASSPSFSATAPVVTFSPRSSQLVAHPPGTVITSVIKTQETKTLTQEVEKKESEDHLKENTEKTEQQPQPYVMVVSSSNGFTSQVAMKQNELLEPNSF
Sequence of SPIB (Q01892 whole entry): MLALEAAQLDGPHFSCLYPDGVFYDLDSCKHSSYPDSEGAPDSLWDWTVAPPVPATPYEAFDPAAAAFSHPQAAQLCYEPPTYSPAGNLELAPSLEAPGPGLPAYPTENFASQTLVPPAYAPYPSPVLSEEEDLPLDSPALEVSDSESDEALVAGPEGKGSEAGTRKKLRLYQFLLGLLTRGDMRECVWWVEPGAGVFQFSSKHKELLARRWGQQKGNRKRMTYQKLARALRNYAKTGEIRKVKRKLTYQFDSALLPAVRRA

As for GCTCAA, the binding signal with FLI1 is 1.05 fold enrichment (6-mer frequency, TF over GST control); with ELK1, 1.1 fold enrichment (6-mer frequency, TF over GST control); with GABPA it was 1.05 fold enrichment (6-mer frequency, TF over GST control); in the test with ERG, 1.15 fold enrichment (6-mer frequency, TF over GST control); in the test with ELF1, 1.09 fold enrichment (6-mer frequency, TF over GST control); with EHF it was 1.13 fold enrichment (6-mer frequency, TF over GST control). For the same sequence, the binding signal in the test with SPI1 is 1.09 fold enrichment (6-mer frequency, TF over GST control); with SPIB it was 1.1 fold enrichment (6-mer frequency, TF over GST control); in the test with ELK3, 1.01 fold enrichment (6-mer frequency, TF over GST control).

GTTTAA: the binding signal was 1.19 fold enrichment (6-mer frequency, TF over GST control) with FLI1; 1.19 fold enrichment (6-mer frequency, TF over GST control) with ELK1; 1.13 fold enrichment (6-mer frequency, TF over GST control) in the test with GABPA; 1.13 fold enrichment (6-mer frequency, TF over GST control) with ERG; 1.13 fold enrichment (6-mer frequency, TF over GST control) with ELF1; 1.17 fold enrichment (6-mer frequency, TF over GST control) in the test with EHF. The binding signal is 1.16 fold enrichment (6-mer frequency, TF over GST control) with SPI1; 1.27 fold enrichment (6-mer frequency, TF over GST control) in the test with SPIB; 1.26 fold enrichment (6-mer frequency, TF over GST control) with ELK3.

In the case of ACTCTG, the binding signal is 1.28 fold enrichment (6-mer frequency, TF over GST control) with FLI1; 1.23 fold enrichment (6-mer frequency, TF over GST control) with ELK1; 1.38 fold enrichment (6-mer frequency, TF over GST control) with GABPA; 1.24 fold enrichment (6-mer frequency, TF over GST control) with ERG; 1.37 fold enrichment (6-mer frequency, TF over GST control) in the test with ELF1; 1.33 fold enrichment (6-mer frequency, TF over GST control) with EHF. In addition, the binding signal was 1.26 fold enrichment (6-mer frequency, TF over GST control) with SPI1; 1.21 fold enrichment (6-mer frequency, TF over GST control) in the test with SPIB; 1.14 fold enrichment (6-mer frequency, TF over GST control) in the test with ELK3.

With ATACAG, the binding signal in the test with FLI1 is 1.16 fold enrichment (6-mer frequency, TF over GST control); with ELK1 it was 1.11 fold enrichment (6-mer frequency, TF over GST control); with GABPA, 1.29 fold enrichment (6-mer frequency, TF over GST control); in the test with ERG, 1.16 fold enrichment (6-mer frequency, TF over GST control); with ELF1, 1.13 fold enrichment (6-mer frequency, TF over GST control); in the test with EHF it was 1.16 fold enrichment (6-mer frequency, TF over GST control). Also, the binding signal is 1.12 fold enrichment (6-mer frequency, TF over GST control) in the test with SPI1; 1.15 fold enrichment (6-mer frequency, TF over GST control) in the test with SPIB; 1.07 fold enrichment (6-mer frequency, TF over GST control) in the test with ELK3.

With TTCAAT, the binding signal with FLI1 was 1.33 fold enrichment (6-mer frequency, TF over GST control); with ELK1, 1.42 fold enrichment (6-mer frequency, TF over GST control); in the test with GABPA, 1.42 fold enrichment (6-mer frequency, TF over GST control); with ERG it was 1.41 fold enrichment (6-mer frequency, TF over GST control); with ELF1, 1.37 fold enrichment (6-mer frequency, TF over GST control); with EHF it was 1.34 fold enrichment (6-mer frequency, TF over GST control). The binding signal in the test with SPI1 was 1.38 fold enrichment (6-mer frequency, TF over GST control); in the test with SPIB, 1.36 fold enrichment (6-mer frequency, TF over GST control); in the test with ELK3 it was 1.26 fold enrichment (6-mer frequency, TF over GST control).

Take CCTAAA: the binding signal is 1.35 fold enrichment (6-mer frequency, TF over GST control) in the test with FLI1; 1.26 fold enrichment (6-mer frequency, TF over GST control) with ELK1; 1.25 fold enrichment (6-mer frequency, TF over GST control) with GABPA; 1.37 fold enrichment (6-mer frequency, TF over GST control) with ERG; 1.34 fold enrichment (6-mer frequency, TF over GST control) with ELF1; 1.28 fold enrichment (6-mer frequency, TF over GST control) with EHF. In addition, the binding signal was 1.25 fold enrichment (6-mer frequency, TF over GST control) with SPI1; 1.26 fold enrichment (6-mer frequency, TF over GST control) in the test with SPIB; 1.4 fold enrichment (6-mer frequency, TF over GST control) in the test with ELK3.

For CCTAGC, the binding signal in the test with FLI1 is 1.18 fold enrichment (6-mer frequency, TF over GST control); with ELK1, 1.1 fold enrichment (6-mer frequency, TF over GST control); with GABPA it was 1.31 fold enrichment (6-mer frequency, TF over GST control); with ERG, 1.14 fold enrichment (6-mer frequency, TF over GST control); with ELF1 it was 1.24 fold enrichment (6-mer frequency, TF over GST control); with EHF, 1.2 fold enrichment (6-mer frequency, TF over GST control). The binding signal is 1.04 fold enrichment (6-mer frequency, TF over GST control) with SPI1; 1.26 fold enrichment (6-mer frequency, TF over GST control) with SPIB; 1.22 fold enrichment (6-mer frequency, TF over GST control) with ELK3.

In the case of TGAACT, the binding signal was 1.27 fold enrichment (6-mer frequency, TF over GST control) in the test with FLI1; 1.19 fold enrichment (6-mer frequency, TF over GST control) with ELK1; 1.33 fold enrichment (6-mer frequency, TF over GST control) with GABPA; 1.32 fold enrichment (6-mer frequency, TF over GST control) with ERG; 1.2 fold enrichment (6-mer frequency, TF over GST control) in the test with ELF1; 1.34 fold enrichment (6-mer frequency, TF over GST control) with EHF. Moreover, the binding signal was 1.17 fold enrichment (6-mer frequency, TF over GST control) with SPI1; 1.25 fold enrichment (6-mer frequency, TF over GST control) in the test with SPIB; 1.19 fold enrichment (6-mer frequency, TF over GST control) in the test with ELK3.

Source of the values: publication PMC7862700, “An all-to-all approach to the identification of sequence-specific readers for epigenetic DNA modifications on cytosine”.
